# Data taken from PubChem BioAssay (NCATS).
# Results filed as inconclusive are left out. Where a call stands in place of a potency, no number is given. Activity calls are given as the source filed them. The call rests on the fitted dose curve; in most records, active means well fitted cell-killing curve with a large enough effect; inconclusive means small, poorly fitted or top-dose-only effect, or effect the other way; inactive means no such curve, though single readings can be large or run the other way.
# Assay: Viability qHTS for spleen associated tyrosine kinase inhibitor (SYKi) naive MV4-11 cells (AID 1963823); further: nearly all actives have a fitted effect of over 40% in size
# Conditions: MV4-11 AML viability, CellTiter-Glo luminescence, 72 h; series mostly up to 45 µM
# Outline: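 qHTS, SYK inhibitor-naive MV4-11; 500 cells/well; 72 hr compound exposure, 37 C; CellTiter-Glo added, 10 min RT; luminescence read.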
# Potency means the concentration at half of the fitted maximal effect.
row,SMILES,Potency
1,Cc1cc(CO)c(O)c(C(=O)CC2CC(=O)NC(=O)C2)c1,inactive
2,CC(C)c1c(NC(=O)Nc2ccc(Cl)cc2)c(=O)n(-c2ccccc2)n1C,inactive
3,C=C[C@H]1[C@H](O[C@@H]2O[C@H](CO)[C@@H](O)[C@H](O)[C@H]2O)OC=C2C(=O)OCC[C@]21O,inactive
4,CC(C)=CCc1ccc(Oc2c(O)cc(C)cc2CO)c(C(=O)O)c1O,inactive
5,OC/C=C/C=C/[C@H]1Cc2cc(O)cc(O)c2O1,inactive
6,COc1ccc(-c2ccccc2)cc1NS(=O)(=O)c1cc(Cl)cc(Cl)c1O,inactive
7,CC(=O)NC1C(OC(C)(C)C2CCC3(C)C=C(C4CCC5C4(C)CC(O)C4OC(C(C)(C)O)CCC45C)CCC3O2)OC(CO)C(O)C1O (stereo unspecified),1930 nM (active)
8,COc1ccc(NC(=O)C2C[C@H](C)CC[C@H]2C(C)C)cc1 (stereo partly specified),inactive
9,C=C[C@@]1(C)CCC2C(=CCC3[C@]2(C)CCC[C@@]3(C)C(=O)O)C1 (stereo partly specified),inactive
10,OC[C@@]1(O)CO[C@H](OC[C@H]2O[C@@H](OCCc3ccccc3)[C@H](O)[C@@H](O)[C@@H]2O)[C@@H]1O,inactive
11,C=C1[C@@H]2CC[C@@H]3[C@@](CCC4C(C(=O)O)(C(=O)O)C[C@@H](O[C@@H]5O[C@H](CO)[C@@H](O)[C@H](O)[C@H]5OC(=O)CC(C)C)C[C@]43C)(C2)[C@H]1O (stereo partly specified),inactive
